# Shown are actives, neighbours in structure and some others; about 27% of the full set was active somewhere.
# CYP2C19 activ – human CYP2C19 activators, primary screen, biochemical, luminescence; recombinant CYP2C19, luciferin-H EGE luminescence; active compounds read high; 0 = fully inhibited enzyme, 1 = untreated enzyme; activation factor at 5 µM; 96,000 tested, under 10 active; AID 1025, 2008;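 active = activation factor of at least 2 at 5 µM in the primary screen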;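 note: 0 = wells with 2.5 mM tranylcypromine and 1 = vehicle-only wells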
# Target sequence (P33261 whole entry, looked up): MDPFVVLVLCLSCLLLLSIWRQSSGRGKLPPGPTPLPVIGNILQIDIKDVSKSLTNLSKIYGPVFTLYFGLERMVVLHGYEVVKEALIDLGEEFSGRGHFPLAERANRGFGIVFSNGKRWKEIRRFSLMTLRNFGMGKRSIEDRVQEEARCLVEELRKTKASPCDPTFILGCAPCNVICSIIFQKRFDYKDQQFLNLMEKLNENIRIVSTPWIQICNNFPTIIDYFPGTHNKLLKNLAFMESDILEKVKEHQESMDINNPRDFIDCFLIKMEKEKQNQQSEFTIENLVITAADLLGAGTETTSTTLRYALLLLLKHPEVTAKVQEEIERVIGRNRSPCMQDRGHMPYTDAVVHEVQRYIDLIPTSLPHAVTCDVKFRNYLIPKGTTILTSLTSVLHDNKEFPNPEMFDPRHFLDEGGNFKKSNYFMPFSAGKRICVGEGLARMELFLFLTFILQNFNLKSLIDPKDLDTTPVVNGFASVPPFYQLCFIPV
# CYP2C19 inhib – blockers of cytochrome P450 2C19 activity – biochemical, luminescence, ADME assay, primary screen; CYP2C19 Supersomes, luciferin-H EGE luminescence, 30 min; 96,000 compounds, 21% hits; inhibition, % at 5 µM;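 active = CYP2C19 inhibition above a set limit at 5 µM in the primary screen, cut at about 50% in these data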;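 note: plate controls were negative control wells for no effect and 2.5 mM tranylcypromine positive control for full effect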
# CYP2C9 act – human CYP2C9 activators, primary screen, biochemical, luminescence | Cytochrome P450 2C9 (Homo sapiens), P11712 | recombinant CYP2C9, luciferin-H conversion; active compounds read high; factor 1 = untreated enzyme, 0 = blocked | activation factor at 5 µM | 96,000 compounds, 1.4% hits | AID 1024, 2008;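 active = activation factor of 2 or more for CYP2C9 at a 5 µM dose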;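 note: 0 = sulfaphenazole-blocked wells and 1 = vehicle-only wells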
# CYP2C9 inhib – blockers of cytochrome P450 2C9 activity – biochemical, luminescence, ADME assay, primary screen. CYP2C9 Supersomes, luciferin-H conversion. inhibition, % at 5 µM. 96,000 compounds, 20% hits. AID 777, 2007;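 active = blocking of liver enzyme CYP2C9 beyond about 50% at 5 µM, limit read from the data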
# Cav3 T inh – Cav3.2 calcium influx blockers – cell-based, Fluo-4 calcium fluorescence, FDSS, MLSMR library, primary screen; 100,000 compounds, 4% hits; B-score at 10 µM; Cav3.2-expressing cells; active compounds read low; Voltage-dependent T-type calcium channel subunit alpha-1H (Homo sapiens), O95180;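 active = single-dose well whose peak fluorescence ratio is a statistical outlier from its plate by either plate-standardised score or position-corrected B-score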
# Active calls of the source: *; x = not tested or not shown.
SMILES,CYP2C19 activ,CYP2C19 inhib,CYP2C9 act,CYP2C9 inhib,Cav3 T inh
Cc1oc(-c2ccccc2F)nc1CN1CCC(C(=O)NCCC2=CCCCC2)CC1,1,5,2.3*,-127,-5.7*
CC(=O)N(CCc1ccccc1C)Cc1cc2cc3c(cc2[nH]c1=O)OCO3,0.3,75*,0.5,54*,0.8
CN(C(=O)CSc1nnc2ccccn12)C1CCS(=O)(=O)C1 (centres undefined),1,1,1.3,-34,-0.041
Cc1ccc(CNc2cc(-c3nn4c(C)nnc4s3)ccc2C)s1,0.7,28,0.5,54*,-2.1
CCn1c(CS(=O)Cc2ccc(Cl)cc2Cl)nnc1SCc1c(Cl)cccc1Cl (centres undefined),1.1,-11,1.2,-24,-2.6
CC(C)N(C(=O)CSc1nnc(CN2CCCCCC2=O)n1-c1ccccn1)C(C)C,1,-3,1.1,-9,0.21
O=C1N/C(=N/NC(=O)c2cccc3ccccc23)S/C1=C\c1ccccc1OCc1ccccc1,1.1,-12,0.7,26,-5.2*
O=C(CSCc1cnn(-c2ccccc2)c1-n1cccc1)NCc1ccc2c(c1)OCO2,x,x,x,x,-7.7*
CCOC(=O)c1[nH]c(COC(=O)CCOc2ccccc2OC)c(C(=O)OCC)c1C,1,1,0.9,11,-0.17
CSc1n[nH]c(NCc2ccccc2)n1,0.9,7,0.9,6,0.86
CCOC(=O)c1c(C)[nH]c(C(=O)OC)c1CCC(=O)OC,0.8,23,0.9,13,1.2
Cc1ccccc1NS(=O)(=O)c1cc(C(=O)N2CCc3ccccc3C2)ccc1C,0.5,54*,0.3,67*,x
CC(C)c1cc(CN2CCN(CCC#N)CC2)cc(C(C)C)c1O,1.1,-12,1.2,-21,0.65
COc1ccc2[nH]c(=O)c(CN(Cc3ccco3)Cc3nnnn3Cc3ccccc3)cc2c1,0.9,12,1,-4,-0.88
N#Cc1c(NC(=O)CCn2cnc3ccccc3c2=O)oc(-c2ccccc2)c1-c1ccccc1,0.2,81*,0,96*,-9.4*
CC(C)N(C(=O)CSc1nnc(-c2cc3ccccc3cc2O)n1Cc1ccco1)C(C)C,0.6,37,0.4,62*,-6.6*
O=C(CCC1CCCCC1)N1CCN(Cc2ccc3c(c2)OCO3)CC1,0.1,91*,0.1,87*,-1.1
CC(=O)C1=C(C)NC(=O)NC1c1ccc(OC2CCCC2)cc1 (centres undefined),0.7,32,1.1,-8,2.6
CCOc1ccc(-n2c(SCc3ccc(C(=O)OC)o3)nc3c(c2=O)SCC3)cc1,0.2,82*,0.1,87*,-3.2
CC(=O)NC1C(c2nc3ccccc3s2)=C(c2ccccc2)C(=O)N1c1ccc(C)cc1 (centres undefined),0.6,42,0.7,28,x
COC(=O)CNc1nc(-c2ccncc2)nc2ccccc12,0.4,56*,0.2,84*,0.65
O=C1/C(=C\c2cccnc2)CCc2ccccc21,0.3,75*,0.7,28,x
O=C(CSc1nnc(-c2cccnc2)n1Cc1ccco1)N1CCc2ccccc21,0.4,56*,0.6,36,-0.2
Cc1ccc2oc(=O)n(Cc3ccccc3OC(C)C)c2c1,0.1,86*,0.1,85*,-6*
COc1cccc(OC)c1C(=O)N1CCN(S(=O)(=O)c2ccc(C)cc2)CC1,0.9,11,0.6,35,0.71
SMILES,CYP2C19 activ,CYP2C19 inhib,CYP2C9 act,CYP2C9 inhib,Cav3 T inh
COc1ccc2[nH]cc(C(=O)CN(C)CCc3ccc(OC)c(OC)c3)c2c1,0.1,85*,0.1,91*,x
CC(=O)Nc1ccc(S(=O)(=O)CCC#N)cc1,x,x,x,x,0.54
CNc1nc(C)c(C(C)=O)cc1C#N,1,-2,1,-4,0.042
COc1cc(OC)c(C2=NOC(C(=O)NCc3ccc4c(c3)OCO4)C2)cc1Cl (centres undefined),0.1,93*,1.2,-16,-2.3
O=C1c2ccccc2CCC12N=NCC2c1ccc(Cl)cc1 (centres undefined),0.2,84*,0.8,15,-2.2
Cn1cnnc1SCC(=O)Nc1ccc2nc(SCc3ccccc3Cl)sc2c1,x,x,x,x,0.00093
CC(=O)c1ccc(NC(=O)c2ccn[nH]2)cc1,0.6,43,0.3,69*,0.87
Cc1ccccc1-c1nnc2s/c(=C\c3ccc(N(C)C)cc3)c(=O)n12,0.9,12,0.9,5,x
CCOC(=O)C[C@H]1c2cc(F)ccc2S(=O)(=O)N1C1CCCCC1,x,x,x,x,-0.36
COc1ccc(-c2nnc(SCc3ccccn3)n2C)cc1,x,x,x,x,-0.09
CCCc1nc(NC(C)=O)c(C#N)c(-c2ccco2)c1CC,0.8,17,0.7,34,0.046
CCOc1cc(C)c(-c2onc(C(F)(F)F)c2-c2csc(C)n2)c(O)c1,0.2,76*,0.8,21,-2.8
CC(=O)N1CCc2cc(S(=O)(=O)NCCC(=O)Nc3cccc(C)c3)ccc21,0.9,6,0.7,33,0.66
COc1cccc(C2=NOC(C(=O)NCCCn3ccnc3)C2)c1 (centres undefined),0,95*,0.2,82*,1.6
Nc1[nH]n2c(=O)c3c(nc2c1N=Nc1ccc(Cl)cc1)CCCC3,1,3,0.6,41,-8.7*
CCN(CC)c1ccc(NC(=O)c2cc(OC)cc(OC)c2)c(C)c1,0.8,24,1.9,-87,x
CCOc1ccc(Br)cc1S(=O)(=O)Nc1nc(CN2CCOCC2)nc2sc(C)c(C)c12,0.8,17,0.7,30,0.3
CC(=O)Nc1ccc(S(=O)(=O)NCCSCc2ccc(Cl)cc2Cl)cc1,0.4,57*,0.2,81*,-3.6
CCNc1nc2c(c(=O)n(Cc3ccccc3)c(=O)n2C)n1Cc1ccccc1,0.2,84*,0.1,90*,-1.8
Cc1cc(C(=O)CN2C(=O)NC(c3ccccc3)(c3ccccc3)C2=O)c(C)n1Cc1ccco1,0.8,16,0.4,62*,-8.6*
O=S(=O)(NCc1cccnc1)c1ccc(Cl)c(Cl)c1,x,x,x,x,-0.22
NC(=O)CSc1nc2ccccc2c(=O)n1Cc1ccco1,x,x,x,x,0.26
Cc1cc(C)nc(SCc2nnc(SCC(=O)Nc3nccs3)n2Cc2ccco2)n1,0.8,15,0.4,63*,-0.38
Cc1nc2c(n1C1CCCCC1)C(=O)c1ccccc1C2=O,0.2,81*,0.4,55*,x
CCn1c(SCC(=O)Nc2ccc3c(c2)c2ccccc2n3CC)nnc1-c1cnccn1,0.5,53*,1.4,-44,x

# Source: PubChem
